“And” between values parts separate entries of the source, which are not always exact repeats. Equal values may be shown once. Inconclusive results are not listed. The source made the active and inactive calls. Calls come from the whole dose curve; as a rule, active = well fitted inhibition curve with a large enough effect; inconclusive = small, poorly fitted or top-dose-only effect; inactive = no such curve, though single readings can be large or run the other way.
biological target: Cruzipain (Trypanosoma cruzi) (UniProt P25779); assay: Confirmation qHTS Assay for Inhibitors of Cruzain; conditions: purified cruzain, Z-FR-AMC fluorescence, 0.01% Triton; note: nearly all actives have a fitted effect of over 40% in size;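 for Activity change, negative = inhibition: plate controls were uninhibited enzyme control for no effect and buffer wells lacking enzyme for full effect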
Sequence (P25779 123-467 limits assumed): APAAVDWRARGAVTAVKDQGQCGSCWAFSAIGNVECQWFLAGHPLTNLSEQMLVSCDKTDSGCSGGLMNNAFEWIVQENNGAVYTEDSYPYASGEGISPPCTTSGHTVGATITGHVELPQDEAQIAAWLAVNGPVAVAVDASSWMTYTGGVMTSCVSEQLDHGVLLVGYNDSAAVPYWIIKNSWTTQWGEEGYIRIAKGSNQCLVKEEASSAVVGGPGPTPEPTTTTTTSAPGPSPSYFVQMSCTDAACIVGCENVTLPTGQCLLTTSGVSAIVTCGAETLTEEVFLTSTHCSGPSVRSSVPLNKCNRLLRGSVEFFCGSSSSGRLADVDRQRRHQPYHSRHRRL
Method in brief: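 Reaction progress from the 60 s rise in AMC fluorescence (ex 360, em 450 nm) after adding 2 uM Z-FR-AMC. Before this, 1.5 nM cruzain sat 15 min at room temperature with compound in pH 5.5 acetate buffer with 5 mM DTT and 0.01% Triton X-100.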
Potency is the fitted concentration of half-maximal effect.

Potency, active:
O=C(NCCc1nc2ccccc2n1CCOc1ccc2ccccc2c1)C1CCCCC1 3.55 µM
O=C(NC1CCCC1)c1ccc2nc(-c3ccco3)c(-c3ccco3)nc2c1 8.91 µM
CCNc1nc(C#N)nc2c1ncn2-c1cc(F)cc(F)c1 0.224 µM
CSCC[C@H](NC(=O)COc1ccc(Cl)cc1Cl)c1nc2ccccc2[nH]1 2.82 µM
N#Cc1nc(Nc2cccc(Br)c2)nc(NC2CCCC2)n1 0.1 µM
Cc1ccccc1OCC(=O)NCC(=O)OCC(=O)c1ccc([N+](=O)[O-])cc1 35.5 µM
Cn1c(C(=O)NCCN2CCCCCC2)cc2c(=O)n(C)c3ccccc3c21 25.1 µM
CC(C)CNc1nc(C#N)nc(Nc2ccccc2)n1 0.891 µM
COc1ccc(-c2nc3c(=O)n(C)c(=O)nc-3n(C)n2)cc1 1.26 µM
O=C(NCCc1nc2ccccc2n1CCCOc1cccc2ccccc12)C1CCCCC1 2.24 µM
Cc1cccc(C)c1OCCCn1c(CCNC(=O)C2CCCCC2)nc2ccccc21 1.26 µM and 1.58 µM
O=C(Nc1ccccc1)c1ccc2nc(-c3ccco3)c(-c3ccco3)nc2c1 7.94 µM
N#Cc1nc(NCC2CC2)nc(Nc2ccccc2)n1 0.891 µM
CCc1ccc(-c2nc3c(=O)n(C)c(=O)nc-3n(CC)n2)cc1 2.51 µM
O=C(CNC(=O)c1ccccc1)OC(CCc1ccccc1)C(=O)Nc1cc(C(F)(F)F)ccc1Cl (stereo not drawn) 7.94 µM
N#Cc1nc(N)nc(N2CCCCC2)n1 7.94 µM
COc1nc(C#N)nc(N2CCCC2)n1 3.98 µM
O=C(CNC(=O)c1ccccc1)OC(Cc1ccccc1)C(=O)Nc1cc(C(F)(F)F)ccc1Cl (stereo not drawn) 7.08 µM
CN1C(=O)/C(=N\OC(=O)c2cccc3ccccc23)c2ccccc21 10 µM
O=C(COC(=O)CNC(=O)C1CCCCC1)Nc1ccccc1Cl 3.98 µM
CCc1ccc(OCCCn2c(CCNC(=O)C3CCCCC3)nc3ccccc32)cc1 1.41 µM
Cc1ccccc1-c1nc2c(=O)n(C)c(=O)nc-2n(C)n1 0.891 µM
CNc1nc(C#N)nc(Nc2ccccc2)n1 1.26 µM

Activity change, negative = inhibition, inactive:
Cc1oc(=O)c(NC(=O)c2cccc(Cl)c2)cc1C(=O)c1ccccc1 -24.6%
COc1ccc(-c2cc(C#N)nc(N3CCN(C)CC3)n2)cc1 -11.8%
COc1ccc(-c2nn3c(-c4cc(-c5ccccc5)n[nH]4)nnc3s2)cc1 -14.7%
O=C(CNC(=O)c1ccc(-c2ccccc2)cc1)OC(C(=O)Nc1cc(C(F)(F)F)ccc1Cl)c1ccccc1 (stereo not drawn) -19.3%
COc1cccc(CN2C(=O)c3ccccc3Sc3ccc(C(=O)NCCc4ccc(Cl)cc4)cc32)c1 5.18%
CNC(=O)c1ccc2nc(-c3ccccc3)c(-c3ccccc3)nc2c1 -11.4%
Cc1nc2cc(-c3ccccc3)nn2c(C)c1CCC(=O)N1CCN(c2ccccc2)CC1 -13%
CC1CN(c2oc(-c3cccs3)nc2C#N)CC(C)O1 (stereo not drawn) -79.4%
CCCCNC(=O)C(CC)n1c(SCc2cccc(F)c2)nc2ccncc21 (stereo not drawn) -13.4%
COc1ccc(-c2nnc(NC(=O)c3ccc(S(=O)(=O)N4CCCc5ccccc54)cc3)o2)cc1 -17.1%
N#Cc1nc(-c2cccs2)oc1N1CCOCC1 -30.8%
N=c1c(C(=O)NCc2ccc(F)cc2)cc2c(=O)n3ccccc3nc2n1CC1CCCO1 (stereo not drawn) -76.7%
CC(C)(C)OC(=O)NCC(=O)NNC(=O)C(C(=O)OCc1ccccc1)c1ccccc1 (stereo not drawn) -3.79%
N#Cc1c(-c2ccccc2)cc(-c2ccco2)c(C#N)c1N -11%
O=C(NC(=S)Nc1cccc(Cl)c1N1CCCC1)c1ccc(-c2cccc([N+](=O)[O-])c2)o1 -8.07%

Reference: PubChem BioAssay AID2158 (National Center for Advancing Translational Sciences (NCATS), 2009)
